Inconclusive results are not listed. Activity calls are given as the source filed them. Unless noted, the call rests on the fitted dose curve; in most records, active means well fitted curve in the direction sought with a large enough effect in the repeat runs; inconclusive means weak or mixed curves; inactive means no such curve, though single readings can be large; an effect the other way counts as inactive or inconclusive.
Legend:
[1] = qHTS assay to identify small molecule agonists of the vitamin D receptor (VDR) signaling pathway - cell viability counter screen (AID 743224); further: series mostly up to about 63 µM; nearly all actives have a fitted effect of over 50% in size
Method in brief: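 Compounds were pin-transferred onto VDR-bla cells plated 4 h earlier; following 16 h incubation at 37C, cell viability was quantified by CellTiter-Glo luminescence after 30 min at room temperature.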

[2] = qHTS assay to identify small molecule antagonists of the vitamin D receptor (VDR) signaling pathway - cell viability counter screen (AID 743225); further: nearly all actives have a fitted effect of over 50% in size
Method in brief: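 Cytotoxicity toward the VDR-bla HEK 293T line was scored by ATP-based CellTiter-Glo luminescence, read in the wells already used for the beta-lactamase readout after 16 h compound treatment under 3 nM 1-alpha,25-dihydroxyvitamin D3 stimulation.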

[3] = qHTS assay to identify small molecule agonists of the NFkB signaling pathway (AID 1159509; active means well fitted curve in the direction sought with a large enough effect in the signal ratio in the repeat runs, not every such curve was filed as active; the % refers to the signal ratio; further: series mostly up to about 61 µM)
Method in brief: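 Agonist activity was read as beta-lactamase-driven FRET change (460 and 530 nm emission, 405 nm excitation) following 1.5 hr substrate loading at room temperature. Beforehand, ME-180 NFkB-bla reporter cells were treated with compounds for 5 hr at 37 C.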

[4] = qHTS assay to identify small molecule agonists of the NFkB signaling pathway - cell viability counter screen (AID 1159515; calls by dose curve; further: series mostly up to about 61 µM; nearly all actives have a fitted effect of over 55% in size)
Method in brief: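 Parallel cytotoxicity counter screen in ME-180 cells carrying an NFkB-response-element beta-lactamase reporter, 2,000 cells/well. Compound exposure lasted 5 hr at 37 C, 5% CO2. Cell viability was quantified by CellTiter-Glo luminescence.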

[5] = qHTS assay to identify small molecule agonists of the endoplasmic reticulum stress response signaling pathway (AID 1159516; active means well fitted activation curve with a large enough effect in the signal ratio in the repeat runs, not every such curve was filed as active; the % refers to the signal ratio)
Method in brief: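 Using a HeLa line with an ESRE-driven beta-lactamase gene, agonist activity was measured by FRET substrate fluorescence (460 and 530 nm emission) after cells were treated with compounds for 5 hr at 37 C and 5% CO2.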

[6] = qHTS assay to identify small molecule agonists of the endoplasmic reticulum stress response signaling pathway - cell viability counter screen (AID 1159517; calls by dose curve;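 further: HeLa cells carrying an ER stress response element beta-lactamase reporter; series mostly up to about 61 µM; nearly all actives have a fitted effect of over 50% in size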)
Method in brief: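 Cpd-treated ESRE-bla HeLa (5 hr, 37 C) → LiveBLAzer 2 hr RT → CellTiter-Glo 30 min RT → luminescence.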

[7] = biological target: Nuclear receptor ROR-gamma (Homo sapiens) (UniProt P51449); experiment: qHTS assay to identify small molecule antagonists of the retinoid-related orphan receptor gamma (ROR-gamma) signaling pathway (AID 1159521;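 further: CHO cells with doxycycline inducible ROR-gamma driving an RORE luciferase reporter; top concentration of the series differs between compounds; nearly all actives have a fitted effect of over 50% in size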)
Method in brief: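 Readout: ONE-Glo luciferase luminescence, 30 min at room temperature. System: Tet-on RORγ CHO, RORE-LUC. Sequence: compound 2 h, doxycycline 1 uM final, 16 h at 37 C.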

[8] = qHTS assay to identify small molecule agonists of the AP-1 signaling pathway - cell viability counter screen (AID 1159525; calls by dose curve; further: nearly all actives have a fitted effect of over 55% in size)
Method in brief: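 Each titration point was normalised to DMSO and tetra n-octyl ammonium bromide controls. The read was Cell Titer Glo luminescence after 30 min at RT, following 5 h compound exposure of ME-180 AP-1-bla cells at 37 °C.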

[9] = qHTS assay to identify small molecule agonists of the AP-1 signaling pathway (AID 1159526; calls by dose curve)
[10] = biological target: Retinoic acid receptor RXR-alpha (Homo sapiens) (UniProt P19793); experiment: qHTS assay to identify small molecule agonists of the RXR signaling pathway (AID 1159527; calls by dose curve; further: nearly all actives have a fitted effect of over 35% in size)
Sequence of Retinoic acid receptor RXR-alpha (Homo sapiens) (P19793 whole entry, looked up): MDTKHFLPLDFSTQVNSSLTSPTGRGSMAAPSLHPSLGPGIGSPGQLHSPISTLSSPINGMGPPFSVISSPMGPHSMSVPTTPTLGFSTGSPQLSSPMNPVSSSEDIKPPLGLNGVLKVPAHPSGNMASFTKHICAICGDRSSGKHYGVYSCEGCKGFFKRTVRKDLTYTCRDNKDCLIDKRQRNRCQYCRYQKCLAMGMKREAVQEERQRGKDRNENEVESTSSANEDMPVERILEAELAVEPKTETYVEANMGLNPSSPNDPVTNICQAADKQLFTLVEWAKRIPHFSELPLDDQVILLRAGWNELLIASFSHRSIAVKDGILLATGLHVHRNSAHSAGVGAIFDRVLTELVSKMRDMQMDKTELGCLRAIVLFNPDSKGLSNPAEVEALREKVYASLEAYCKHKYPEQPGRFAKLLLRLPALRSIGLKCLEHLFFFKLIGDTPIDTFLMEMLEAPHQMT
Method in brief: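 Reporter activation is measured as beta-lactamase activity via FRET substrate cleavage (emission 460/530 nm) in HEK 293T cells expressing an RXR-alpha-driven bla construct, following 16 hr compound exposure at 37 C.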

[11] = qHTS assay to identify small molecule agonists of the RXR signaling pathway - cell viability counter screen (AID 1159529)
Method in brief: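 Tox21 10K compounds were tested for cytotoxicity against GeneBLAzer RXR-alpha HEK 293T cells grown in 2% charcoal-stripped FBS. Exposure lasted 16 hr at 37 C, 5% CO2; viability read by CellTiter-Glo luminescence.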

[12] = qHTS assay to identify small molecule antagonists of the retinoid acid receptor (RAR) signaling pathway - cell viability counter screen (AID 1159551); further: nearly all actives have a fitted effect of over 35% in size
Method in brief: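 ATP-based viability, C3RL4 cells, 6 h at 37 C with 1 uM final retinol co-added after compound; luminescence read 30 min post CellTiter-Glo, RT.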

[13] = qHTS assay to identify small molecule antagonists of the estrogen related receptor (ERR) signaling pathway from Tox21 library - cell viability counter screen (AID 1224834); further: nearly all actives have a fitted effect of over 30% in size
Method in brief: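 Compounds in DMSO were pinned onto ERR cells that had been incubated for 6 h, and the plates were held at 37 C for 17.5 h. CellTiter-Fluor reagent was then added and fluorescence was measured after 30 min.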

[14] = qHTS assay to identify small molecule agonists of the retinoic acid receptor (RAR) signaling pathway (AID 1159553)
Method in brief: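 Quantitative high-throughput format: the Tox21 10K library was tested on C3RL4 RARE-luciferase cells for 6 hr at 37 C and 5% CO2, with luminescence measured after a 30 min room-temperature reagent step.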

[15] = qHTS assay to identify small molecule antagonists of the retinoic acid receptor (RAR) signaling pathway (AID 1159552; further: nearly all actives have a fitted effect of over 50% in size)
Method in brief: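 Overnight-plated C3RL4 reporter cells get compound, then retinol to 1 uM final; plates sit 6 hr at 37 C, 5% CO2. A luciferase reagent is added and light output recorded after 30 min at room temperature.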

[16] = qHTS assay to identify small molecule antagonists of the estrogen related receptor (ERR) signaling pathway - cell viability counter screen (AID 1224818);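 further: series mostly up to about 46 µM; viability measured after 17.5 h of compound exposure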
Method in brief: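 Quantitative high-throughput viability counter screen in ERR cells. Compounds (DMSO) incubated 17.5 h at 37 C; read-out was CellTiter-Fluor fluorescence.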

[17] = qHTS assay to identify small molecule agonists of the estrogen related receptor (ERR) signaling pathway (AID 1224820)
Method in brief: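 After 6 h plating (2,000 cells/well) and 18 h compound treatment at 37 C, ERR cells were lysed with One-Glo and luminescence read after 30 min at room temperature.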

[18] = tested on: estrogen-related receptor alpha (ERRalpha) with PGC-1alpha coactivator, human; experiment: qHTS assay to identify small molecule antagonists of the estrogen related receptor signaling pathway with the pleiotropic PPARgamma coactivator (PGC) (AID 1224821; calls by dose curve)
Method in brief: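 Luminescence from One-Glo luciferase reagent (30 min, room temperature) measured after 18 h compound treatment at 37 °C. Cells carry the PGC/ERR reporter and were seeded 6 h prior to dosing.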

[19] = qHTS assay to identify small molecule agonists of the estrogen related receptor signaling pathway with the pleiotropic PPARgamma coactivator (PGC) (AID 1224823)
Method in brief: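 Luminescence from One-Glo reagent (30 min, room temperature) was read after 18 h compound treatment at 37 C of PGC/ERR cells plated 6 h beforehand; compounds delivered in DMSO by pin tool.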

[20] = qHTS assay to identify small molecule antagonists of the retinoid-related orphan receptor gamma (ROR-gamma) signaling pathway - cell viability counter screen (AID 1159520); further: nearly all actives have a fitted effect of over 50% in size
Method in brief: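 Tet-on ROR gamma CHO cells (1,000/well) were plated 4 hr, given compounds in DMSO for 2 hr at 37 C, then induced with 1 uM final doxycycline for 16 hr. Viability was read as ATP by CellTiter-Glo luminescence after 30 min.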

Measured: Potency

Cc1ccc(S(=O)(=O)O)c(C)c1
not listed: [14] | [15] | [16] | [17] | [18] | [19] | [20]
inactive: all other assays above

O=C(OCC1(COC(=O)c2cccnc2)CCCC(COC(=O)c2cccnc2)(COC(=O)c2cccnc2)C1O)c1cccnc1
not listed: [13] | [15] | [16] | [17] | [18] | [19] | [20]
inactive: all other assays above

Cc1ccc2c(c1)OCC(=O)CO2
not listed: [2] | [14] | [16] | [17] | [18] | [19] | [20]
inactive: all other assays above

CC(=O)CCCCn1c(=O)c2c(ncn2C)n(C)c1=O
not listed: [14] | [15] | [20]
inactive: all other assays above

O=C(Nc1ccc(Cl)c(Cl)c1)C1CC1
not listed: [5] | [16] | [17] | [18] | [19]
inactive: all other assays above

Cc1ccccc1OCC(O)CO (stereo not given)
not listed: [14] | [15] | [16] | [17] | [18] | [19] | [20]
inactive: all other assays above

CN=C(NC#N)Nc1ccc(C2=NNC(=O)CC2C)cc1 (stereo not given)
not listed: [14] | [15] | [16] | [17] | [18] | [19] | [20]
inactive: all other assays above

C=COCCOCCOCCOC=C
not listed: [14] | [15] | [16] | [17] | [18] | [19] | [20]
inactive: all other assays above
